Compound activity: PubChem BioAssay, National Center for Advancing Translational Sciences (NCATS)
PLK1 PBD block – PLK1 (human) polo-box domain binding inhibition | Plk1 PBD binding of FITC phosphopeptide, fluorescence polarization | Potency, µM, usual class: inhibitors | 360,000 compounds, 2.8% hits; further: series mostly up to about 57 µM; nearly all actives have a fitted effect of over 65% in size
KAT2A inh – GCN5L2 (KAT2A) acetyltransferase inhibition | GCN5L2 HAT assay, ThioGlo1 CoA-SH fluorescence | Potency, µM (highest dose often 58.9 µM), actives largely listed as inhibitors | 390,000 compounds, 0.21% hits
Target sequence (Q92830 whole entry, looked up): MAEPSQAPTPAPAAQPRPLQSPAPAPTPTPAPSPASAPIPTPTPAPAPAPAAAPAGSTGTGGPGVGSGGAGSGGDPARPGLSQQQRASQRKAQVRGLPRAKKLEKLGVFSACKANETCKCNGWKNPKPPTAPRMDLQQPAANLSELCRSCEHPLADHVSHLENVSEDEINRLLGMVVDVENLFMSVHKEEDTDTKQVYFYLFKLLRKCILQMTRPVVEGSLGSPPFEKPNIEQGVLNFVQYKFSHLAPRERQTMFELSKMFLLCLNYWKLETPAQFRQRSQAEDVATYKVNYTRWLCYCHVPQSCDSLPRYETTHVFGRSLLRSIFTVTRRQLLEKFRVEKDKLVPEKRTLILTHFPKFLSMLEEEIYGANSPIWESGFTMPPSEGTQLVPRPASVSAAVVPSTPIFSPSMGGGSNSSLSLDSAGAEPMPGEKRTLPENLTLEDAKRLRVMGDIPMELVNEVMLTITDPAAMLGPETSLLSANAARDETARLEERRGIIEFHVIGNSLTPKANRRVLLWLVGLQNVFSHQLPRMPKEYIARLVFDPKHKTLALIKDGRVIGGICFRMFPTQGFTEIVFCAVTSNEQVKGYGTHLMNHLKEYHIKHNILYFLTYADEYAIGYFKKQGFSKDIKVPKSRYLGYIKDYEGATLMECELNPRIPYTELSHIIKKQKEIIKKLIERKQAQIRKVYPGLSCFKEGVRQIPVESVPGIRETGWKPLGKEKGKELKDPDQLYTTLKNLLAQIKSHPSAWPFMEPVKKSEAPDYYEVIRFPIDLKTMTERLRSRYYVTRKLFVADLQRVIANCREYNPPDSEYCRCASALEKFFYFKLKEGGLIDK
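ThioGlo1-coupled HAT assay: 20nM GCN5L2, 70uM acetyl-CoA, 75uM H3(1-25) peptide, pH 7.5. Fluorescence read at 340/540nm at start and after 20 min at room temperature.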
DT40 TDP1 CPT – growth inhibition of DT40 Tdp1-/-;hTDP1 cells with camptothecin (screen for TDP1 inhibitors); chicken DT40 Tdp1-/-;hTDP1 cells + 20 nM CPT, ATP luminescence, 48 h; Potency, µM (doses to about 46.2 µM), actives largely listed as inhibitors; 420,000 compounds, 12% hits; AID 686979; further: nearly all actives have a fitted effect of over 55% in size
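Cell growth measured by CellTiter-Glo luminescence after a minimum 48 h, 37 C compound exposure with 20 nM CPT in Tdp1-knockout DT40 cells stably expressing hTDP1, seeded 400/well; qHTS titration format.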
DT40 TDP1 no CPT – qHTS for Inhibitors of human tyrosyl-DNA phosphodiesterase 1 (TDP1): qHTS in cells in absence of CPT; DT40 Tdp1-/- hTDP1 cells, no CPT, ATP luminescence, 48 h; Potency, µM (series often up to 46.2 µM), hits mostly inhibitors; 420,000 compounds, 15% hits; AID 686978, 2013; further: nearly all actives have a fitted effect of over 55% in size
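Stably hTDP1-transfected Tdp1-null chicken DT40 cells were treated with library compounds minus camptothecin and grown for at least 48 hr at 37 °C, after which cellular ATP was quantified by luminescence.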
VDR inhibitor – blocks the human vitamin D receptor; 400,000 compounds, 0.93% hits; VDR-SRC2-3 peptide fluorescence polarization, 2 h; P11473; Potency, µM, actives largely listed as inhibitors
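Inhibition of the VDR/SRC2-3 peptide interaction is quantified by fluorescence polarization. Compounds (23 nl, pintool) incubate with the reagents for 2 hours at ambient room temperature.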
TDP1 inh – blocks human tyrosyl-DNA phosphodiesterase 1; Potency, µM (titrated, usually from 130 µM), usual class: inhibitors; recombinant TDP1, AlphaScreen DNA substrate cleavage; 350,000 compounds, 0.28% hits; further: nearly all actives have a fitted effect of over 40% in size
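E. coli-derived human Tdp1, 1 nM final. Cpd preinc 15 min RT; substrate 15 nM final, 5 min RT; AS bead mix 10 ug/ml final, 10 min RT. Signal loss = tyrosine-FITC cleavage. No-enzyme wells = max signal.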
Large screens that a line does not name were inactive; ! = not confirmed by another sample. This is a sample that favours compounds with a hit; in the whole collection about 18% have one here. The call rests on the fitted dose curve; in most records, active means well fitted curve in the direction sought with a large enough effect; inconclusive means small, poorly fitted or top-dose-only effect, or another doubt; inactive means no such curve, though single readings can be large; an effect the other way counts as inactive or inconclusive.

CCOC(=O)Cn1nc(C)c(NC(=O)COc2ccc(Cl)cc2C)c1C	DT40 TDP1 CPT 9.2µM, DT40 TDP1 no CPT 8.2µM (no result: PLK1 PBD block)
COc1cc(NC(=O)C2CCN(S(=O)(=O)c3ccc4c(c3)CC(C)N4C(C)=O)CC2)cc(OC)c1OC (configuration not stated)	none
Cc1ccccc1CC1(CO)CCCN(Cc2ccccc2Cl)C1 (configuration not stated)	none (no result: TDP1 inh)
COc1cc(NC2c3ccccc3C(=O)N2Cc2ccccc2)cc(OC)c1OC (configuration not stated)	DT40 TDP1 CPT inconclusive, DT40 TDP1 no CPT inconclusive
Cc1ccc(CNC(=O)CSc2ncn[nH]2)cc1	none
CCOC(=O)c1c(C)oc2nc(C)nc(N(C)Cc3ccccc3)c12	DT40 TDP1 CPT 18.4µM, DT40 TDP1 no CPT 23.1µM (no result: PLK1 PBD block)
CCOc1ccc(N=C(/C(C(=O)C(=O)N2CCOCC2)=C(\O)c2ccccc2)c2ccccc2)cc1	none
Cc1onc(-c2c(Cl)cccc2Cl)c1C(N)=S	none
C/C(=C\c1ccco1)C1C(C#N)=C(N)OC2=C1C(=O)CC(C)(C)C2 (configuration not stated)	DT40 TDP1 CPT 26µM, DT40 TDP1 no CPT inconclusive
Cc1nc(SCC(=O)CC(=O)OC(C)C)c(C#N)c(C)c1C	DT40 TDP1 CPT 20.6µM, DT40 TDP1 no CPT inconclusive
CCC(NS(=O)(=O)c1ccc(OC)cc1)C(=O)NCCc1ccccc1 (configuration not stated)	none (no result: TDP1 inh)
OC1(c2cccnc2)CCN(Cc2ccc3c(c2)CN(Cc2ccc(Cl)cc2)CCO3)CC1	none (no result: PLK1 PBD block, KAT2A inh, VDR inhibitor, TDP1 inh)
Cc1cc(=O)[nH]c2nnc(SCC(N)=O)n12	none (no result: PLK1 PBD block)
COC(=O)[C@H]1C[C@@H]1[C@H](NC(C)=O)c1ccccc1	none (no result: PLK1 PBD block, KAT2A inh, DT40 TDP1 CPT, DT40 TDP1 no CPT, VDR inhibitor)
Cc1ccc(NC(=O)C(=O)NCC(c2ccc3c(c2)OCO3)N2CCN(C)CC2)cc1C (configuration not stated)	DT40 TDP1 CPT 16.4µM, DT40 TDP1 no CPT inconclusive (no result: PLK1 PBD block)
Nn1c(SC/C=C/c2ccccc2)nnc1-c1cccnc1	none
Cn1ncc2c(NCc3ccco3)ncnc21	none (no result: PLK1 PBD block, KAT2A inh, VDR inhibitor, TDP1 inh)
O=c1c(CCc2ccccc2)nc2cnc(N3CCOCC3)nc2n1-c1ccccc1	none (no result: PLK1 PBD block, TDP1 inh)
O=C(NCc1nnc2n1CCN(C(=O)/C=C/c1ccccc1)CC2)c1cccc(F)c1	none (no result: PLK1 PBD block, KAT2A inh, VDR inhibitor, TDP1 inh)
COc1ccc(C)cc1NC(=O)NC(C)c1c(-n2cccc2)sc(C)c1C (configuration not stated)	DT40 TDP1 CPT inconclusive, DT40 TDP1 no CPT inconclusive (no result: PLK1 PBD block)
CCN(c1ccccc1)S(=O)(=O)c1cccc(C(=O)NCc2ccncc2)c1	DT40 TDP1 no CPT inconclusive
CCOC(=O)c1cccc(NC(=O)CC(c2ccc(F)cc2)N2Cc3ccccc3C2=O)c1 (configuration not stated)	DT40 TDP1 CPT inconclusive, DT40 TDP1 no CPT 26µM (no result: PLK1 PBD block)
CCCCN(C=O)c1c(CC)nc2c(OCc3ccc(Cl)cc3Cl)cccn12	DT40 TDP1 CPT 21µM, DT40 TDP1 no CPT 9.2µM (no result: KAT2A inh, VDR inhibitor, TDP1 inh)
CC(NC(=O)c1cccs1)c1n[nH]c(=S)n1C (configuration not stated)	none
CN(C)CCNC(=O)Cn1c(=O)c2cccn2c2ccc(F)cc21	DT40 TDP1 CPT 23.1µM!, DT40 TDP1 no CPT 16.4µM!
Cc1ccc(NC(CNS(=O)(=O)c2ccc(Cl)cc2)c2ccccc2)cc1 (configuration not stated)	DT40 TDP1 CPT 21µM, DT40 TDP1 no CPT 23µM
Cc1ccc(CNC(=O)Cc2c(C)c3cc4c(C)coc4cc3oc2=O)cc1	none (no result: PLK1 PBD block)
CCn1ccc2c(OCC(=O)Nc3ccc(OC)cc3OC)cccc2c1=O	DT40 TDP1 CPT inconclusive, DT40 TDP1 no CPT 6.5µM (no result: PLK1 PBD block)
Cc1cc(SC#N)cc(C)c1NC(=O)CCl	PLK1 PBD block inconclusive, DT40 TDP1 CPT 3.3µM, DT40 TDP1 no CPT 2.6µM, VDR inhibitor inconclusive
OC(c1ccccc1)(c1nc(-c2ccccc2)cs1)C(F)(F)F (configuration not stated)	DT40 TDP1 CPT 18µM, DT40 TDP1 no CPT 21µM (no result: KAT2A inh, VDR inhibitor, TDP1 inh)
Nn1c(Cc2cccc3ccccc23)nnc1SCc1c(Cl)cccc1Cl	DT40 TDP1 CPT inconclusive, DT40 TDP1 no CPT 16µM
O=C(CN1C(=O)NC2(CCCC2)C1=O)N1CCN(S(=O)(=O)c2cc(Cl)ccc2Cl)CC1	DT40 TDP1 no CPT inconclusive
c1csc(-c2nn3c(Cn4cnc5ccccc54)nnc3s2)c1	PLK1 PBD block 21.2µM, DT40 TDP1 CPT inconclusive, DT40 TDP1 no CPT inconclusive
COc1ccc(CCNC(=O)c2cccc3ccccc23)cc1OC	none
COc1cc(CN2CCCC(CO)(Cc3ccccc3C)C2)cc2c1OCO2 (configuration not stated)	DT40 TDP1 CPT 15µM, DT40 TDP1 no CPT inconclusive
Cc1ncc(CN=Cc2ccc(Cl)cc2)c(N)n1	none (no result: TDP1 inh)
OCCC1CN(CCCn2cccn2)CCN1C1CCCCC1 (configuration not stated)	KAT2A inh 25µM
CCOc1[nH]n(-c2ccccc2)c(=O)c1C=Nc1ccc(C)cc1	DT40 TDP1 CPT inconclusive
COC(=O)[C@@]1(Cc2ccc(F)cc2)[C@H]2c3cc(C(=O)N(C)C)n(Cc4c(CO)[nH]cc(C)c4=O)c3C[C@H]2CN1C(=O)c1ccccc1	none
CCc1ccccc1N1CC(c2nc3ccccc3n2CCC2CCCCC2)CC1=O (configuration not stated)	DT40 TDP1 CPT 5.8µM, DT40 TDP1 no CPT 5.2µM (no result: PLK1 PBD block)
Cc1nc(SCc2cccc(F)c2)c2oc3ccccc3c2n1	DT40 TDP1 no CPT inconclusive
CC(C)(C)c1ccc(C(=O)N2CC(=O)Nc3ccc(F)cc3C2c2ccc(F)cc2)cc1 (configuration not stated)	DT40 TDP1 CPT 25.9µM, DT40 TDP1 no CPT 18.4µM (no result: PLK1 PBD block)
COc1cccc(C2/C(=C(\O)c3ccc4c(c3)OCCO4)C(=O)C(=O)N2Cc2cccnc2)c1 (configuration not stated)	none
O=C(Oc1ccccc1Cl)c1cc(-c2ccc3c(c2)OCCO3)on1	none (no result: PLK1 PBD block)
Cc1ccc(C)c(S(=O)(=O)N2CCCOC2CNC(=O)C(=O)NCCc2ccccc2)c1 (configuration not stated)	DT40 TDP1 CPT inconclusive, DT40 TDP1 no CPT 16µM
Cc1ccc2c(C(=O)CN3CCSCC3)c(C)[nH]c2c1	PLK1 PBD block 19µM, DT40 TDP1 CPT 16µM, DT40 TDP1 no CPT inconclusive
